The record followed here is publication PMC5540273 (PLoS ONE, 2017).

Some test systems named below: HPK1; HUNK; ICK; IGF1R; INSRR; INSR; IRAK1; IRAK3; IRAK4; ITK.
Holding throughout (conditions): concentration: 1 μM, replicates: in singlicate; n = 1
A further test has as its system T1, IKK-alpha.
T1 construct: gene CHUK

The subject of the next test is T2, IKK-beta.
T2 construct: gene IKBKB

The next test relates to T3, IKK-epsilon.
T3 construct: gene IKBKE

Test [1] concerns JAK1(JH1domain-catalytic).
Test [2] deals with JAK1(JH2domain-pseudokinase).
Test [3] deals with JAK2(JH1domain-catalytic).
The subject of test [4] is JAK3(JH1domain-catalytic).
In another test the test system is T4, JNK1.
T4 construct: gene MAPK8

The next test deals with T5, JNK2.
T5 construct: gene MAPK9

In the next test the test system is T6, JNK3.
T6 construct: gene MAPK10
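Note: KINOMEscan kinase panel screen.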

With `O=C(Nc1cccc(-c2nn3ncccc3c2-c2ccnc(Nc3cccc(C(F)(F)F)c3)n2)c1)c1c(F)cccc1F` [GSK299495], the “%Inh” value with HPK1 stood at 35%; in the test with HUNK it was 4%; in the test with ICK, 8%; with IGF1R it was 14%; in the test with IKK-alpha it was 33%; in the test on IKK-beta, 17%. Also, the “%Inh” value in the test on IKK-epsilon was 0%; with INSRR, 0%; in the test on INSR, 0%; in the test on IRAK1 it was 38%; in the test on IRAK3, 0%; in the test on IRAK4, 21%. Also, the “%Inh” value is reported as 23% in the test with ITK; 22% in [1]; 0% in test [2]; 0% in [3]; 0% in test [4]; 31% with JNK1. Also, the figures for the “%Inh” value in the test with JNK2 and in the test with JNK3 were 27% and 14%, respectively.

As for `NS(=O)(=O)c1cccc(-c2ccc3nccc(-c4cccc(S(N)(=O)=O)c4)c3c2)c1` [GW867253], the “%Inh” value is on record as 0% in the test with HPK1; 17% with HUNK; 0% in the test with ICK; 0% in the test with IGF1R; 0% in the test on IKK-alpha; 0% in the test with IKK-beta. For the same molecule, the “%Inh” value is 0% in the test on IKK-epsilon; 6% in the test on INSRR; 0% in the test on INSR; 12% with IRAK1; 0% in the test on IRAK3; 0% in the test with IRAK4. Moreover, the “%Inh” value was 0% in the test on ITK; 0% in test [1]; 38% in test [2]; 8% in [3]; 0% in [4]; 30% in the test with JNK1. The “%Inh” value in the test on JNK2 was 5%; with JNK3 it was 0%.

As to `CCn1cnc2c(N)ncnc21` [GW345098], the “%Inh” value with HPK1 stood at 0%; in the test on HUNK, 4%; with ICK, 0%; with IGF1R, 3%; in the test on IKK-alpha it was 0%; with IKK-beta, 4%. Further, the “%Inh” value in the test with IKK-epsilon turned out to be 0%; in the test on INSRR it was 0%; in the test on INSR, 10%; in the test on IRAK1, 0%; in the test on IRAK3 it was 10%; in the test with IRAK4, 0%. Moreover, the “%Inh” value in the test on ITK was found to be 16%; in test [1], 10%; in test [2], 19%; in test [3] it was 7%; in test [4], 17%; with JNK1, 16%. The “%Inh” value in the test on JNK2 and with JNK3 was 0% each time.

On to `COc1ccc(Nc2nccc(N3CCC(NC(=O)Nc4cc(C)ccc4C)C3)n2)cc1` (stereo not shown) [GSK1379741], for which the “%Inh” value in the test with HPK1 amounted to 36%; in the test on HUNK, 0%; in the test with ICK it was 13%; in the test with IGF1R it was 0%; in the test with IKK-alpha it was 0%; with IKK-beta it was 21%. In addition, the “%Inh” value is 0% with IKK-epsilon; 0% with INSRR; 0% with INSR; 18% in the test with IRAK1; 19% with IRAK3; 16% in the test on IRAK4. Also, the “%Inh” value in the test with ITK was determined as 10%; in [1], 23%; in [2] it was 0%; in [3] it was 0%; in [4], 0%; in the test on JNK1, 24%. Also, the “%Inh” value worked out at 0% in the test with JNK2 and 5% in the test with JNK3.

With `c1ccc(-c2n[nH]cc2-c2ccnc3ccccc23)nc1` [GW271431], the “%Inh” value in the test with HPK1 is 27%; with HUNK it was 4%; in the test on ICK, 0%; in the test on IGF1R it was 12%; with IKK-alpha, 0%; with IKK-beta, 0%. Moreover, the “%Inh” value in the test on IKK-epsilon is 22%; in the test on INSRR, 1%; with INSR, 6%; in the test with IRAK1, 6%; in the test on IRAK3, 0%; in the test with IRAK4, 6%. The “%Inh” value is on record as 14% with ITK; 10% in test [1]; 0% in test [2]; 3% in test [3]; 0% in test [4]; 17% in the test on JNK1. In addition, the “%Inh” value in the test on JNK2 is reported as 33%; in the test on JNK3, 12%.

As for `O=c1cc(N2CCOCC2)nc2n(Cc3cccc(C(F)(F)F)c3)ccn12` [GSK2297543], the “%Inh” value came out at 20% in the test on HPK1; 41% in the test on HUNK; 0% with ICK; 0% in the test with IGF1R; 0% in the test with IKK-alpha; 0% in the test with IKK-beta. The “%Inh” value with IKK-epsilon was found to be 7%; with INSRR it was 0%; with INSR, 14%; with IRAK1, 0%; in the test on IRAK3 it was 0%; with IRAK4 it was 0%. The “%Inh” value with ITK turned out to be 9%; in test [1] it was 2%; in test [2] it was 0%; in test [3], 0%; in test [4], 0%; with JNK1 it was 0%. The “%Inh” value in the test on JNK2 was 10%; in the test with JNK3, 0%.

As for `COc1ccc(S(=O)(=O)NC2CCN(c3cc(C)nc(Nc4cccc(C#N)c4)n3)CC2)cc1.O=C(O)C(F)(F)F` [GSK1653539], the “%Inh” value with HPK1 came to 38%; in the test on HUNK, 2%; in the test on ICK it was 0%; in the test on IGF1R, 0%; with IKK-alpha it was 0%; in the test on IKK-beta it was 0%. Besides, the “%Inh” value in the test on IKK-epsilon amounted to 49%; in the test with INSRR it was 0%; in the test with INSR, 0%; in the test with IRAK1 it was 0%; in the test with IRAK3, 0%; in the test on IRAK4 it was 0%. The “%Inh” value in the test with ITK was found to be 10%; in [1], 34%; in test [2], 0%; in test [3], 0%; in test [4], 0%; in the test on JNK1, 0%. Also, the “%Inh” value in the test on JNK2 worked out at 28%; with JNK3 it was 12%.

On to `Fc1ccc(-c2ncn(CCCN3CCOCC3)c2-c2ccccn2)cc1` [SB-211742], for which the “%Inh” value turned out to be 11% in the test with HPK1; 54% in the test with HUNK; 0% with ICK; 0% in the test with IGF1R; 0% in the test with IKK-alpha; 0% with IKK-beta. Further, the “%Inh” value with IKK-epsilon is 0%; in the test with INSRR, 0%; in the test with INSR, 0%; in the test on IRAK1, 0%; in the test with IRAK3, 1%; in the test on IRAK4 it was 0%. The “%Inh” value in the test with ITK came to 0%; in test [1], 0%; in test [2] it was 0%; in test [3], 0%; in test [4] it was 0%; with JNK1, 20%. Moreover, the “%Inh” value in the test on JNK2 and with JNK3 was 0% in each case.
